Assay results reported in ChEMBL document CHEMBL3988442, “University of Dundee, Small-Polar-MMV Screening Library” (2021).
For some assays here: Results with a measured potency or affinity are listed apart.

Columns and labels:
Parameters in all cases: scale not given: direction of the effect not stated beside the values
[1] = biological target: Protein translocase subunit SecA (Escherichia coli (strain K12)) (UniProt P10408); assay: Assay to Identify E. coli SecA ATPase Inhibitors; type: functional; conditions: 30 µM
[2] = biological target: T1, Ubiquitin-activating enzyme e1, putative (Leishmania donovani (strain BPK282A1)) (UniProt E9BSI1); assay: Leishmania donovani Ubiquitin Activating Enzyme (LdE1); type: functional; conditions: 30 µM
T1 sequence (whole entry): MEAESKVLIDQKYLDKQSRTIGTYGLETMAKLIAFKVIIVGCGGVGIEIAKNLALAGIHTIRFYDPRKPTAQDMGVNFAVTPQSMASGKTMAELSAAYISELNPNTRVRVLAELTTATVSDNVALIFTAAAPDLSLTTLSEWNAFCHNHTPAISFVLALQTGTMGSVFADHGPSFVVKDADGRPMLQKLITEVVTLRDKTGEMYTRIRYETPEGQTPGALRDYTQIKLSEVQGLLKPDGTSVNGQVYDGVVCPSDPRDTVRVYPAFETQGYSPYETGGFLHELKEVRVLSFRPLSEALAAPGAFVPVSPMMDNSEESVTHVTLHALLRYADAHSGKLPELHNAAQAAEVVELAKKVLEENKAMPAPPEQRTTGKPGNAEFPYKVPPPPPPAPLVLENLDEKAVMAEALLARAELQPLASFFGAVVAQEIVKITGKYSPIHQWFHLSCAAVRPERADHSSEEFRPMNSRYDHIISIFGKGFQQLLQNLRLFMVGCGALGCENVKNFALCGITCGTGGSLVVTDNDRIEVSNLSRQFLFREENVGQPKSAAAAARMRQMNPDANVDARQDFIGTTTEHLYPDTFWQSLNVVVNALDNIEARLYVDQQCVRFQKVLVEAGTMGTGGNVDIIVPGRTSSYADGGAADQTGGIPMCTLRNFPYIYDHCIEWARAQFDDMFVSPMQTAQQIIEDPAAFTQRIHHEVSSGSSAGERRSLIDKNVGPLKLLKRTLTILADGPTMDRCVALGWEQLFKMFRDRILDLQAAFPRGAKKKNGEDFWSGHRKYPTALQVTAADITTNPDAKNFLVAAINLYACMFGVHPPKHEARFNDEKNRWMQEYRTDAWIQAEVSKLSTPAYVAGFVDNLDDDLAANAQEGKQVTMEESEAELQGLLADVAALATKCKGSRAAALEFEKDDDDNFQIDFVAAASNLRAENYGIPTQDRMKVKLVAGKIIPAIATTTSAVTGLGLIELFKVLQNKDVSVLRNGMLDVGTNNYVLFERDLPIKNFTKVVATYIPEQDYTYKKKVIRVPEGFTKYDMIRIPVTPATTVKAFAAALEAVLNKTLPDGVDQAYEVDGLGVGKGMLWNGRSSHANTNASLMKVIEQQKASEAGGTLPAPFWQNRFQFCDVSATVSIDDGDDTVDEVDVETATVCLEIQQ

[3] = biological target: AMP-activated protein kinase, AMPK (Homo sapiens) (UniProt P54646+O43741+P54619+Q9UGJ0+Q9Y478+Q13131+Q9UGI9); assay: AMP-dependent Kinase enzyme assay. An in vitro enzyme assay that detects ADP turnover that is directly proportional to AMPK activity. This uses naive AMPK that is activated during the assay with MK-8722; type: functional; conditions: 30 µM
[4] = biological target: Sialic acid-binding Ig-like lectin 9 (Homo sapiens) (UniProt Q9Y336); assay: Hs-Siglec9 ALPHAscreen SOP 20170721; conditions: 10 µM
[5] = tested on: Trypanosoma cruzi; assay: Trypanosoma cruzi phosphomannomutase and mannose-1-phosphate guanylyltransferase assay; type: functional; conditions: 10 µM
[6] = biological target: T2, Arginase-2, mitochondrial (Homo sapiens) (UniProt P78540); assay: in vitro enzyme assay to detect the production of urea directly proportional to the activity of Arginase II; type: functional; conditions: 33.3 µM; further: in the data most compounds retested in dose-response had high values
T2 sequence (whole entry): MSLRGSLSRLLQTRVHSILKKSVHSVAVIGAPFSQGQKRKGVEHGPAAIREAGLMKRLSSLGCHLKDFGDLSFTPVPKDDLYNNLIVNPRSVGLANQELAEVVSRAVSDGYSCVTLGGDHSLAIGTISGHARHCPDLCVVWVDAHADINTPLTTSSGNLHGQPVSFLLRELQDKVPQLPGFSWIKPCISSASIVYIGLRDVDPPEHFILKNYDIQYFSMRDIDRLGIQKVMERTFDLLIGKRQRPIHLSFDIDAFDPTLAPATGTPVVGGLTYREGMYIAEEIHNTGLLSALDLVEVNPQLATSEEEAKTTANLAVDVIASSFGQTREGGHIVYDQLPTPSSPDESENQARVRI

[7] = biological target: T3, Proteasome subunit beta (Trypanosoma cruzi) (UniProt O96673); assay: Trypanosoma cruzi proteasome chymotrypsin-like activity (TcProtChymo) assay.; further: in the data most compounds retested in dose-response had high values; type: functional; conditions: 9.37 µM
T3 sequence (whole entry): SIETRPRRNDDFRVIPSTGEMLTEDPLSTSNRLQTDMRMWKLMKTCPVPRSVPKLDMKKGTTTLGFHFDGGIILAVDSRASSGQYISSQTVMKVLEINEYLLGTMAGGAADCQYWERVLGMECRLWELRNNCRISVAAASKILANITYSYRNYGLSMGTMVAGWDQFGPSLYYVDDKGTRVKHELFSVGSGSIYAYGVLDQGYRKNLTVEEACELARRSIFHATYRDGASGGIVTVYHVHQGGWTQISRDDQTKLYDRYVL

[8] = organism: Homo sapiens; assay: To identify inhibition of the IFN signalling (Jak-Stat) pathway via expression of an eGFP reporter gene under the control of an IFN-stimulated response element (ISRE) containing MxA promoter.; type: functional; conditions: 30 µM
[9] = biological target: T4, Tyrosyl-tRNA synthetase, putative (Trypanosoma cruzi (strain CL Brener)) (UniProt Q4DSP6); assay: Trypanosoma cruzi tyrosyl tRNA synthetase (TcYRS) _High Tyrosine SOP; type: functional; conditions: 30 µM; further: in the data most compounds retested in dose-response had high values
T4 sequence (whole entry): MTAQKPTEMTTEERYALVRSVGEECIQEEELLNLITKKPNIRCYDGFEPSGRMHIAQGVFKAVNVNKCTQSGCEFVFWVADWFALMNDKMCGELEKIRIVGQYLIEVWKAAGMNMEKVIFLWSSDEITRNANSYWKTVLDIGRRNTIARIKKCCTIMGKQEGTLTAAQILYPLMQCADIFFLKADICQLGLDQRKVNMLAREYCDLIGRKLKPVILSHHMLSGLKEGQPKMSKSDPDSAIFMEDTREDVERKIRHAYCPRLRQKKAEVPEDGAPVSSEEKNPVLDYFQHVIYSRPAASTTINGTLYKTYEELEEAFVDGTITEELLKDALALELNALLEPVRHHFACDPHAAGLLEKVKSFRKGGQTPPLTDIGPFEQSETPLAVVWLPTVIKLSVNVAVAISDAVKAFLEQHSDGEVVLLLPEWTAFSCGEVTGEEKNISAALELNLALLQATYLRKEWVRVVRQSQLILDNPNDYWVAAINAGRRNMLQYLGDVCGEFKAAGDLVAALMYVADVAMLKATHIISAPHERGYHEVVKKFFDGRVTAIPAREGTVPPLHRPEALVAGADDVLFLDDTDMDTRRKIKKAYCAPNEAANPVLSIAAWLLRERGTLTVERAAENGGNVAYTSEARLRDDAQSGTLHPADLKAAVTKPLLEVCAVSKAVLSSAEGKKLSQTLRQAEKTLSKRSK

[10] = biological target: T4, Tyrosyl-tRNA synthetase, putative (Trypanosoma cruzi (strain CL Brener)); assay: Trypanosoma cruzi tyrosyl tRNA synthetase (TcYRS) SOP; type: functional; conditions: 30 µM
[11] = biological target: Chromo domain-containing protein 1 (Saccharomyces cerevisiae (strain ATCC 204508 / S288c) (Baker's yeast)) (UniProt P32657); assay: ScCHD-1 Enzyme Inhibition Assay; type: functional; conditions: 30 µM; further: in the data most compounds retested in dose-response had high values
Sequence of Chromo domain-containing protein 1 (Saccharomyces cerevisiae (strain ATCC 204508 / S288c) (Baker's yeast)) (P32657 whole entry, the tested form may be a part): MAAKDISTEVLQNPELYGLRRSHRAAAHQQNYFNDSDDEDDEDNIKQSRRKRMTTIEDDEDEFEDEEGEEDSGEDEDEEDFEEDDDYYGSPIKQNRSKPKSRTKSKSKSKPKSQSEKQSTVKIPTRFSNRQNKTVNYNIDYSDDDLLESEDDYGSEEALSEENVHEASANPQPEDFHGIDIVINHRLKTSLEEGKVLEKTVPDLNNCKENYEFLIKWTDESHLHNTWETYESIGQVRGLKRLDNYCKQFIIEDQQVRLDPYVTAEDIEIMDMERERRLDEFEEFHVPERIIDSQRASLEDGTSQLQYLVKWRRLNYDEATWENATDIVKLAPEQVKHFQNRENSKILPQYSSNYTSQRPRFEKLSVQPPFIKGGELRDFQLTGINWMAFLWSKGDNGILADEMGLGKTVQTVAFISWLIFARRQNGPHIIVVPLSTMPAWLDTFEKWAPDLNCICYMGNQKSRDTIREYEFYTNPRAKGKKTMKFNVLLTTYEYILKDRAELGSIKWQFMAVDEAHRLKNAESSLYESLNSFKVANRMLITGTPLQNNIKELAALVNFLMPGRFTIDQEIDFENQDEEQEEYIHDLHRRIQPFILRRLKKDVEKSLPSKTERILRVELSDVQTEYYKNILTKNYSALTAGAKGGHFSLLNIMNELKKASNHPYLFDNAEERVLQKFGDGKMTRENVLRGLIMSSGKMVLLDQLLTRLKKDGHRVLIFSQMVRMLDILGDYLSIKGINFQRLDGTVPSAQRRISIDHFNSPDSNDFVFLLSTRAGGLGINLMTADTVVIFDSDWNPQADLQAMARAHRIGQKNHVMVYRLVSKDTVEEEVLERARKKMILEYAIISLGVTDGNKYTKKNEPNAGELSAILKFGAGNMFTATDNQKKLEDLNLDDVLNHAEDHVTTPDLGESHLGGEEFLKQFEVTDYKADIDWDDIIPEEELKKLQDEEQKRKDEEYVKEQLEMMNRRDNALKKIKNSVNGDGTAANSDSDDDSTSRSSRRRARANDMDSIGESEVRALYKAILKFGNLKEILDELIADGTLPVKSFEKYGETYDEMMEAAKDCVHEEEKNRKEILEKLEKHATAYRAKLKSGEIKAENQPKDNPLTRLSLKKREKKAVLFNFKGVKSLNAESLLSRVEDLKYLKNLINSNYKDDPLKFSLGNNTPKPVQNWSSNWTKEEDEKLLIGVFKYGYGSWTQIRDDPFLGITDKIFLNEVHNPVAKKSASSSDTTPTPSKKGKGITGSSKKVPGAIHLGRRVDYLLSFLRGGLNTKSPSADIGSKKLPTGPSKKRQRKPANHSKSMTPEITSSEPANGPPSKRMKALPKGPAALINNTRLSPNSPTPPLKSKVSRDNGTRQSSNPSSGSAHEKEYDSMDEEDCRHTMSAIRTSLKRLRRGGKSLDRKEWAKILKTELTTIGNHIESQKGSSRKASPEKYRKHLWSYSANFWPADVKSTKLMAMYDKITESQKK

Sequence of Protein translocase subunit SecA (Escherichia coli (strain K12)) (P10408 whole entry): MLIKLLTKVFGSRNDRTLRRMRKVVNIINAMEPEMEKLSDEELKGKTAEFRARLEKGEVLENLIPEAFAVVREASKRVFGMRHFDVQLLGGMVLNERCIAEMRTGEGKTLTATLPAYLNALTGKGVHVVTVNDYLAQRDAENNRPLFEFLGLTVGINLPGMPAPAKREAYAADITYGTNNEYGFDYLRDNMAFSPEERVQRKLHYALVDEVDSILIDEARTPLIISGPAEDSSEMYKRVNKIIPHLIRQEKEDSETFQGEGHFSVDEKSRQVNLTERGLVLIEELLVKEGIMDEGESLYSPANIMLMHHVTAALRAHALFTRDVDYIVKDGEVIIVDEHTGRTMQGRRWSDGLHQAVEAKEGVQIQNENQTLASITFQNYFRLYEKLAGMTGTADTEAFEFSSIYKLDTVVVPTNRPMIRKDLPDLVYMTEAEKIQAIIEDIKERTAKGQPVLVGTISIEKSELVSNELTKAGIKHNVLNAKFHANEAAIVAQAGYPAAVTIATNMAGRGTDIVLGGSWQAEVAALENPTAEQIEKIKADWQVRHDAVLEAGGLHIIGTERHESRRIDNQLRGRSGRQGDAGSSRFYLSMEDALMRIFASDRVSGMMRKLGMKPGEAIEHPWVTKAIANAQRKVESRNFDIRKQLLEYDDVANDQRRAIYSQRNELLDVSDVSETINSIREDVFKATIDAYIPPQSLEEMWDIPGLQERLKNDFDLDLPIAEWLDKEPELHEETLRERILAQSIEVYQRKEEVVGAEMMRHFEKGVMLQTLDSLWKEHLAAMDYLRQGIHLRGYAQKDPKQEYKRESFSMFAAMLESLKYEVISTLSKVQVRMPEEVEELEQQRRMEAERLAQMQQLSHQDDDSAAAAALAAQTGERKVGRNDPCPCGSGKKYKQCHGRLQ
Sequence of Sialic acid-binding Ig-like lectin 9 (Homo sapiens) (Q9Y336 whole entry): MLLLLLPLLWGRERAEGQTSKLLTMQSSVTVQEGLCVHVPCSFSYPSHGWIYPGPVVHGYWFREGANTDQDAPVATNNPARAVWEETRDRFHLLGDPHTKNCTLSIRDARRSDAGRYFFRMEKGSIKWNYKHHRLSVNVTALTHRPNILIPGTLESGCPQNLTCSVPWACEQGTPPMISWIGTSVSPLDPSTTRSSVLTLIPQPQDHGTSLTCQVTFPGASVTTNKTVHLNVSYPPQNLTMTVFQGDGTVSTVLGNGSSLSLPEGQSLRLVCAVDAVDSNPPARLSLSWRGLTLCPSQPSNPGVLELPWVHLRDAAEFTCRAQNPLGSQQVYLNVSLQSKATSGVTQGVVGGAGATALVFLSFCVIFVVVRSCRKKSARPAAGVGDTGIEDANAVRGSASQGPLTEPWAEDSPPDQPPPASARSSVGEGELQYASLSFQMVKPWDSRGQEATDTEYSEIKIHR

| SMILES | Percent Effect [1] | Percent Effect [2] | Percent Effect [3] | Percent Effect [4] | Percent Effect [5] | Percent Effect [6] | Percent Effect [7] | Percent Effect [8] | Percent Effect [9] | Percent Effect [10] | Percent Effect [11] |
| --- | --- | --- | --- | --- | --- | --- | --- | --- | --- | --- | --- |
| c1cnn(-c2ccc(CN3CCOC(Cn4cncn4)C3)cc2)c1 (configuration not stated) | -2.23% | 12.7% | 0.7% | 6.36% | 2.74% | 1.52% | -2.21% | -11.6% | 7.39% | 13.9% | -8.36% |
| O=C(Cc1ccc(F)cc1)NCCNCC1CNc2ccnn2C1 (configuration not stated) | -1.32% | 18.9% | -4.44% | 24.8% | 10.8% | 10% | 6.72% | 2.03% | 8.99% | 17.1% | -7.92% |
| CC1(C(=O)N2CCOCC2)CN(Cc2ccccc2F)CCO1 (configuration not stated) | -2.69% | 8% | 12% | 4.39% | -4.13% | 0.699% | -1.15% | 17% | 3.19% | 8.97% | -1.88% |
| Cc1nc(CSCCC(=O)NCc2cccnc2N(C)C)cs1 | -0.871% | 20.2% | -1.17% | -7.06% | 5.38% | 4.56% | 7.45% | 5.3% | 6.4% | 24.1% | -7.54% |
| CCN1CC2(CCC1=O)CCN(C(=O)c1ccc(Cl)cc1O)CC2 | 0.161% | 12.5% | -4.82% | 5.1% | 4.37% | 25.6% | 4.56% | 19.3% | 4.21% | 15.4% | -5.87% |
| Fc1cnc(N2CCn3cc(CNc4ccccn4)nc3C2)nc1 | 0.222% | -2.67% | 7.82% | 16.2% | -0.193% | -56.1% | 3.76% | 7.84% | -1.04% | -5% | -2.56% |
| CCn1nc(C)c2nc(C(C)C)nc(N3CCCCC3)c21 | -3.55% | 2.6% | 1.61% | 3.47% | -5.8% | -9.65% | 1.5% | 5.04% | 3.23% | 6.17% | -0.27% |
| COc1ccc(NC(C)C(=O)N2CCN(Cc3ccccc3)CC2)cn1 (configuration not stated) | -0.598% | -2.74% | -258% | -6.68% | -0.783% | 3.18% | -6.21% | 4.99% | 1.07% | 0% | -0.618% |
| CN(C)CC(=O)N1CCC2(CC1)CN(c1ccsc1)C(=O)CO2 | -9.33% | 2.67% | 3.11% | -6.49% | -4.33% | -0.233% | 3.96% | 15.6% | 0% | -3.85% | -3.46% |
| O=C(NCC(Cc1cccc(F)c1)N1CCCC1=O)c1cnccn1 (configuration not stated) | -2.43% | 2.74% | 8.47% | -6.79% | -4.31% | 3.64% | 9.94% | -2.19% | 4.3% | 5% | -2.36% |
| CN1CCCc2cc(CNC(=O)c3ccncc3)ccc21 | -3.56% | 19% | 22.6% | -0.0483% | 1.54% | -1.94% | 21.4% | 28.5% | 2.08% | 17.7% | -25.8% |
| CCOc1cccc(C(=O)NCCC(=O)Nc2ccncc2)c1 | -1.91% | -5.26% | 3.2% | -0.438% | -2.43% | 8.28% | 13.7% | 3.36% | 4.25% | 10.4% | -3.67% |
| CNS(=O)(=O)Cc1ccc(CNC(=O)c2cccc(C)n2)cc1 | -2.39% | 23.4% | 0.0556% | 2.86% | 4.12% | -3.92% | 5.57% | 15.5% | 11.7% | 21.9% | -7.52% |
| COc1ccc(CN2CCOC3(CCCN(c4nnc(C)o4)C3)C2)cc1 (configuration not stated) | -4.63% | -2.74% | -4.05% | 6.97% | 5.75% | 2% | 10.4% | -9.72% | 4.17% | -1.24% | -4.74% |
| CCS(=O)(=O)c1ccc(N2CCC(NC(=O)c3cnn(C)c3)CC2)cc1 | -5.94% | 2.67% | -5.84% | 34.3% | 10.2% | -2.08% | 16.2% | 21.8% | 1.64% | 13.6% | -5.47% |
| COc1ccc(CN(Cc2cncn2C)CC2CCCO2)c(OC)c1 (configuration not stated) | -2.55% | 17.6% | 4.23% | -4.44% | -0.79% | 0.696% | 20% | 17.5% | 5.38% | 14.3% | -18.5% |
| CN(C)C(=O)c1ccc2c(c1)N(C)C(CC(=O)NC(C)(C)CO)CO2 (configuration not stated) | -8.01% | -4.17% | -3.33% | 3.27% | -2.82% | -2.21% | 10.7% | -2.49% | -2.1% | -5.13% | 0.823% |
| Cc1cc(C(=O)NC2CCCN(c3ccccc3)C2=O)on1 (configuration not stated) | -6.07% | 5.33% | -2.45% | -2.4% | -0.0974% | -1.56% | 8.37% | 5.07% | 1.64% | 13.6% | -2.89% |
| CNC(=O)c1nc2c(s1)CCN(C(=O)Cc1ccc(OC)cc1)CC2 | -7.69% | 5.41% | 1.22% | -1.04% | -1.07% | -1.59% | 0.369% | 8.46% | 4.32% | 0% | 1.61% |
| COc1cc2nc3n(c(=O)c2cc1OC)CCN(C)CC3 | -7.78% | 1.35% | 11.9% | 1.61% | -3.56% | -3.48% | 0.312% | 0.926% | 2.15% | 3.9% | -5.62% |
| CCc1nc(NS(=O)(=O)c2cc(C)ccc2F)no1 | -0.155% | 0% | -9.72% | 8.2% | 6.13% | 15.1% | 3.84% | 1.84% | 2.73% | 6.17% | -2.85% |
| Cc1csc(N2CCN(C(=O)CCc3ccccn3)CC2)n1 | -1.62% | 13.5% | -16% | 7.95% | 3.87% | -12.8% | 10.8% | 6.58% | 10.3% | 25.9% | -12.7% |
